Test results from PubChem BioAssay.
Values joined by “and” are separate entries in the source; they are usually repeats but may differ in a detail not shown here. Equal values may be shown once. Results filed as inconclusive are left out. Active and inactive are the calls of the source.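 The calls were made as follows, unless noted: active = normalized viability below 100% at a tested concentration; inactive = the rest.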

How the values were obtained:
[1] = growth inhibition of DIPG glioma cells, dose response, cell-based, SU-DIPG-XIII, MIPE4.0, CellTiter-Glo, qHTS (AID 1347061; cut-off not given, nearly all actives have AC50 up to about 37 µM;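 also: cells exposed to compound for 48 hours before readout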); conditions: SU-DIPG-XIII viability, CellTiter-Glo ATP luminescence
[2] = growth inhibition of DIPG glioma cells, dose response, cell-based, JHH-DIPG-1, MIPE4.0, CellTiter-Glo, qHTS (AID 1347062; cut-off not given, nearly all actives have AC50 up to about 27 µM;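 as to AC50: cells exposed to compound for two days before readout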); conditions: JHH-DIPG-1 viability, CellTiter-Glo ATP luminescence
[3] = SU-DIPG-VI glioma cell viability, MIPE4.0 library, CellTiter-Glo luminescence, qHTS (AID 1347066; cut-off not given, nearly all actives have AC50 up to about 30 µM;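 also: cells exposed to compound for 48 hours before readout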); conditions: CellTiter-Glo ATP luminescence
[4] = SU-DIPG-XXV glioma cell viability, MIPE5.0 library, qHTS (AID 1347068; cut-off not given, nearly all actives have IC50 up to about 30 µM;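 as to IC50: cells exposed to compound for 48 hours before viability readout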)
[5] = viability loss in pontine glioma line – cell-based, SU-DIPG-XXV, MIPE5.0, CellTiter-Glo, qHTS, dose response (AID 1347065; cut-off not given, nearly all actives have AC50 up to about 26 µM;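 also: cells exposed to compound for 48 hours before ATP readout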); conditions: CellTiter-Glo ATP luminescence
[6] = sensitizers of A549 cells to miR-34 induction, primary screen, imaging, A549 dox-inducible miR-34, nuclei and caspase counts (AID 1347080;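 active = compounds whose cell count with miR-34 switched on is under 0.7 times the count with it off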); conditions: A549 miR-34 inducible, Hoechst nuclei count, 48 h
[7] = survival rescue of mitochondrial mutant cells in low glucose, primary screen, MELAS cybrids, Rieske KO mouse fibroblasts, CellTiter-Glo (AID 1508586;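 active = mean z-score across replicates of 1.96 or higher in either the MELAS or the Rieske mutant cell line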;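 also: z relative to plate mean and SD of compound and empty wells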)
[8] = ovarian cancer cell viability with rucaparib, profiling panel, oncology-focused library, rucaparib conditional (AID 1508598); conditions: patient-derived ovarian cancer cells, CellTiter-Glo viability, 144 h, stronger effect = lower value
[9] = JHH-DIPG-1 glioma cell viability, MIPE5.0 library, CellTiter-Glo luminescence, qHTS (AID 1347067; cut-off not given, nearly all actives have AC50 up to about 26 µM;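 also: cells exposed to compound for 48 hours before readout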); conditions: JHH-DIPG-1 glioma viability, CellTiter-Glo ATP luminescence
[10] = stronger effect = lower value, cell number ratio, induced over uninduced
[11] = measured here: relative caspase fold change +Dox/-Dox
[12] = measured here: total cells with miR-34 induction, stronger effect = lower value
[13] = measured here: total cells without miR-34 induction
[14] = MELAS cybrid survival, CellTiter-Glo 48 h, stronger effect = higher value
[15] = Rieske KO mouse fibroblast survival, CellTiter-Glo 72 h

In the case of `CCCn1c(=O)c2[nH]c(C34CC5CC3C[C@@H](C5)C4)nc2n(CCC)c1=O`, the outcome [1] is reported as “inactive”, the outcome [2] is reported as “inactive” and the outcome [3] is reported as “inactive”. The outcome [4] was “inactive”.
For `Cc1cccc(Nc2nc(-c3ccncc3)cs2)c1`, the outcome [1] was “inactive”, the AC50 [2] was 20.9 µM (active) and the AC50 [5] was 20.9 µM (active). The outcome [3] was “inactive”, the outcome [4] was “inactive” and the fold change [6, 10] was 0.988 (inactive) and 0.935 (inactive). The fold change [6, 11] was 0.542 and 0.911, the cell count [6, 12] was 4770 and 4650 and the cell count [6, 13] was 4820 and 4970. The z-score [7, 14] was -0.247 (inactive), the z-score [7, 15] was 1.01 and the viability ([8]; at 0.000305 µM, OCI-C5x cells, with rucaparib 10 µM, 100% = cells with rucaparib alone) was 109% (inactive). The viability ([8]; at 0.000305 µM, OCI-C5x cells, without rucaparib) was 111% (inactive), the viability ([8]; at 0.000305 µM, OCI-P5x cells, with rucaparib 20 µM, 100% = cells with rucaparib alone) was 88.3% (active) and the viability ([8]; at 0.000305 µM, OCI-P5x cells, without rucaparib) was 86.6% (active). For the same molecule, the viability ([8]; at 0.00122 µM, OCI-C5x cells, with rucaparib 10 µM, 100% = cells with rucaparib alone) was 108% (inactive), the viability ([8]; at 0.00122 µM, OCI-C5x cells, without rucaparib) was 108% (inactive) and the viability ([8]; at 0.00122 µM, OCI-P5x cells, with rucaparib 20 µM, 100% = cells with rucaparib alone) was 95.8% (active). For the same molecule, the viability ([8]; at 0.00122 µM, OCI-P5x cells, without rucaparib) was 93.7% (active), the viability ([8]; at 0.00488 µM, OCI-C5x cells, with rucaparib 10 µM, 100% = cells with rucaparib alone) was 114% (inactive) and the viability ([8]; at 0.00488 µM, OCI-C5x cells, without rucaparib) was 106% (inactive). The viability ([8]; at 0.00488 µM, OCI-P5x cells, with rucaparib 20 µM, 100% = cells with rucaparib alone) was 75.1% (active), the viability ([8]; at 0.00488 µM, OCI-P5x cells, without rucaparib) was 94.9% (active) and the viability ([8]; at 0.0195 µM, OCI-C5x cells, with rucaparib 10 µM, 100% = cells with rucaparib alone) was 112% (inactive). For the same molecule, the viability ([8]; at 0.0195 µM, OCI-C5x cells, without rucaparib) was 112% (inactive), the viability ([8]; at 0.0195 µM, OCI-P5x cells, with rucaparib 20 µM, 100% = cells with rucaparib alone) was 110% (inactive) and the viability ([8]; at 0.0195 µM, OCI-P5x cells, without rucaparib) was 89.5% (active). The viability ([8]; at 0.0781 µM, OCI-C5x cells, with rucaparib 10 µM, 100% = cells with rucaparib alone) was 107% (inactive), the viability ([8]; at 0.0781 µM, OCI-C5x cells, without rucaparib) was 108% (inactive) and the viability ([8]; at 0.0781 µM, OCI-P5x cells, with rucaparib 20 µM, 100% = cells with rucaparib alone) was 102% (inactive). For the same molecule, the viability ([8]; at 0.0781 µM, OCI-P5x cells, without rucaparib) was 101% (inactive), the viability ([8]; at 0.313 µM, OCI-C5x cells, with rucaparib 10 µM, 100% = cells with rucaparib alone) was 115% (inactive) and the viability ([8]; at 0.313 µM, OCI-C5x cells, without rucaparib) was 106% (inactive). The viability ([8]; at 0.313 µM, OCI-P5x cells, with rucaparib 20 µM, 100% = cells with rucaparib alone) was 104% (inactive), the viability ([8]; at 0.313 µM, OCI-P5x cells, without rucaparib) was 95.3% (active) and the viability ([8]; at 1.25 µM, OCI-C5x cells, with rucaparib 10 µM, 100% = cells with rucaparib alone) was 129% (inactive). The viability ([8]; at 1.25 µM, OCI-C5x cells, without rucaparib) was 115% (inactive), the viability ([8]; at 1.25 µM, OCI-P5x cells, with rucaparib 20 µM, 100% = cells with rucaparib alone) was 101% (inactive) and the viability ([8]; at 1.25 µM, OCI-P5x cells, without rucaparib) was 98.4% (active). The viability ([8]; at 5 µM, OCI-C5x cells, with rucaparib 10 µM, 100% = cells with rucaparib alone) was 157% (inactive), the viability ([8]; at 5 µM, OCI-C5x cells, without rucaparib) was 136% (inactive) and the viability ([8]; at 5 µM, OCI-P5x cells, with rucaparib 20 µM, 100% = cells with rucaparib alone) was 82.2% (active). The viability ([8]; at 5 µM, OCI-P5x cells, without rucaparib) was 110% (inactive).
With `CC1(C)OC2CC3C4CC(F)C5=CC(=O)C=CC5(C)C4C(O)CC3(C)[C@]2(C(=O)CO)O1` (stereo partly specified) the outcome [1] was “inactive”, the outcome [2] was “inactive” and the outcome [3] was “inactive”.
For `C=C1c2cccc(O)c2C(O)=C2C(=O)[C@@]3(O)C(O)=C(C(N)=O)C(=O)[C@@H](N(C)C)[C@@H]3[C@@H](O)[C@H]12`, the outcome [1] was “inactive”, the outcome [2] was “inactive” and the outcome [5] was “inactive”. The outcome [3] was “inactive” and the outcome [4] was “inactive”.
In the case of `O=C(O)C1(Cc2cccc(Nc3nccs3)n2)CCC(Oc2cccc(Cl)c2F)CC1` (stereo unspecified), the outcome [1] is reported as “inactive”, the outcome [2] is reported as “inactive” and the outcome [3] is reported as “inactive”. The outcome [4] was “inactive”, the fold change [6, 10] was 1.01 (inactive) and the fold change [6, 11] was 0.491. The cell count [6, 12] was 3320, the cell count [6, 13] was 3280 and the z-score [7, 14] was -0.373 (inactive). The z-score [7, 15] was 0.69.
For `CC(C)(Cc1ccc2ccccc2c1)NC[C@@H](O)COc1cccc(Cl)c1C#N`, the outcome [1] was “inactive”, the outcome [2] was “inactive” and the AC50 [5] was 10.5 µM (active). The AC50 [9] was 10.5 µM (active) and the IC50 [4] was 13.2 µM (active).
With `COc1ccc2c(Oc3ccc(NC(=O)c4c(C)n(CC(C)(C)O)n(-c5ccccc5)c4=O)nc3)ccnc2c1` the outcome [1] was “inactive”, the outcome [2] was “inactive” and the AC50 [5] was 13.2 µM (active). For the same molecule, the outcome [3] was “inactive”, the fold change [6, 10] was 0.842 (inactive) and the fold change [6, 11] was 0.917. The cell count [6, 12] was 7640, the cell count [6, 13] was 9080 and the z-score [7, 14] was -0.36 (inactive). It also gave a z-score [7, 15] of 1.01.
With `O=c1c(-c2ccc(O)cc2)coc2cc(OC3O[C@H](CO)[C@@H](O)[C@H](O)[C@H]3O)cc(O)c12` (stereo partly specified) the AC50 [1] was 20.9 µM (active), the outcome [2] was “inactive” and the outcome [3] was “inactive”.
For `CCCCc1ccc(NS(=O)(=O)c2ccc(C)c(C(=O)N3CCN(c4cccc(C)c4C)CC3)c2)cc1`, the outcome [1] was “inactive”, the outcome [2] was “inactive” and the AC50 [3] was 23.5 µM (active).
